Measurements as given in the supplement of paper PMC6555819.

Experiments:
Test in all cases: PBM binding z-score (relative to random genomic background probes); higher = stronger binding; sequences stand for … in GC…GCGATTGACAGCGTAGAATGAAGG
[1] = tested on: RARb homodimer (NR concentration 270 nM)
How it was run: (§1)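 Custom Agilent 4×180K protein-binding microarrays carried double-stranded probes. Their 34-nt variable regions held direct-repeat seeds, single-nucleotide variants, half-site ablations and random human genomic background sequences. Arrays were incubated 1 h with ligand-free nuclear receptor dimers in PBS pH 7.4, 2% milk, 0.02% Triton X-100, 1 mM DTT, 0.2 mg/mL BSA and 0.4 mg/ml salmon testes DNA. Antibodies against each partner (one per run) detected binding, and scanned fluorescence was regression-normalized. Binding z-scores use random background probes as reference.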

[2] = tested on: RARg:RXRa (NR concentration 270 nM, RXRa partner concentration 90 nM)
How it was run: as §1

[3] = tested on: RARg homodimer (NR concentration 270 nM)
How it was run: as §1

[4] = tested on: RXRa DBDmut IVT, anti-RXR (DBD mutation: RXRa K156A/R161A, NR concentration 90 nM)
How it was run: as §1

[5] = tested on: RXRa homodimer (NR concentration 180 nM)
How it was run: as §1

[6] = tested on: THRa:RXRa (NR concentration 90 nM, RXRa partner concentration 90 nM)
How it was run: as §1

[7] = tested on: THRa homodimer (NR concentration 90 nM)
How it was run: as §1

[8] = tested on: VDR homodimer (NR concentration 270 nM)
How it was run: as §1

Row | Sequence | PBM binding z-score [1] | PBM binding z-score [2] | PBM binding z-score [3] | PBM binding z-score [4] | PBM binding z-score [5] | PBM binding z-score [6] | PBM binding z-score [7] | PBM binding z-score [8]
1 | TCATAAAGGTAAAAGGTGAAAGTCGGTGTGGTAA | 2.25 | 2.87 | 1.28 | 1.94 | 4.16 | 2.34 | 0.408 | 0.435
2 | CCGACTTGGGCATAAGGTTACCATAAGCCAGCCC | 0.962 | 0.45 | 0.236 | -0.0632 | 0.906 | 1.84 | 1.27 | -0.535
3 | CCTCGGAGGACAGAAGGTCTGAGCTGTCCGCTTT | -0.106 | -0.159 | 0.14 | -0.0896 | -0.825 | -0.0206 | -0.537 | -0.369
4 | CGAACGAGGGCGTGAGTTGATAGCAAATGCCGAT | -0.277 | 0.0501 | -0.0612 | 1.36 | 0.221 | 0.142 | -0.691 | 0.785
5 | AGAATTAGGTTATTAAGATCAGGGAATTGCGGTC | 0.844 | 0.403 | 0.569 | 0.599 | 0.275 | 0.913 | 0.502 | 0.494
6 | GCTGCTAGGTGAGGTTGGTCAGCTAACGGGTACG | 0.45 | -0.285 | -0.239 | -0.389 | -0.532 | 0.337 | -0.133 | -0.159
7 | TCGTGTAGGTTACCAATGGGGCATTCAGCTTTCT | 1.15 | 1.46 | 0.613 | 0.901 | 0.634 | 0.276 | 0.371 | -0.0857
8 | TCTGTTAGGTCAGTTGGTCAGCTAACGAGCTGCC | 3.01 | 3.01 | 4.2 | 1.33 | 1.19 | 2.68 | 1.69 | 0.469
9 | CCTCGGAGTACAACAGGAGGTCAGAGCTGCCAGA | 2.99 | 3.01 | 2.39 | 1.27 | 1.86 | 2.16 | 0.436 | 1.47
10 | TCAGACAGGTGAAGGTGACTCAGGTACGCAGTCG | 1.6 | 0.814 | 0.949 | 0.889 | 0.995 | 1.66 | 0.461 | 0.358
11 | CAAACTAGGTCAAAGAGGTCAAAGTCCGTGCGTA | 5.27 | 6.66 | 6.81 | 3.24 | 7.15 | 4.4 | 2.33 | 6.65
12 | TCGGACAGGTGAAGGTAACTCAGGTACGCAGTCG | 1.08 | 0.664 | 1.17 | 0.768 | 0.653 | 1.33 | 0.486 | 0.395
13 | ATATGTAGGTGATCGGGTCATTCAGTTTGCGCAT | 2.55 | 2.48 | 1.78 | 1.09 | 2.44 | 2.91 | 2.14 | 3.46
14 | GGAACGAGGGCATTCGAGTGGATAGCATGGCGAT | 0.402 | 0.904 | 1.23 | 2.83 | 0.651 | 1.69 | -0.704 | 1.87
15 | CGTCCAAGGTCAGAGGTCAGTGAAGAGATGACGG | 5.38 | 7.02 | 7.05 | 2.66 | 7.78 | 4.58 | 2.42 | 2.61
16 | TCTTGTAGATCAATAGAGGTTAAGAACGTGCGCT | 1.05 | 0.792 | 0.716 | 0.923 | 1.54 | 2.33 | -0.182 | 0.37
17 | ACAGACAGGTGCGTGAAGGTAACTCAGCTGGACG | -0.567 | -0.319 | -0.0259 | -0.249 | -0.0792 | -0.227 | -0.945 | -0.569
18 | CCGACTGGGGCAGAAGGGTTACCATACCATCCGG | 1.08 | 0.666 | 0.787 | -1.36 | 0.641 | 0.0428 | -0.605 | -0.332
19 | CCGACTGGTGCAAGGTTACCATAACGCACAGCCA | 0.979 | 0.462 | 0.421 | 0.0825 | 0.899 | 1.08 | 0.473 | 0.112
20 | CCGACTGGGGCATAAGGTTAACATAAGCCAGCCC | 1.89 | 2.08 | 1.34 | -0.0628 | 1.45 | 2.08 | 1.06 | -0.243
21 | TAGCCTAGCTCATTGGGCCAGTATAGTACGCATC | -0.698 | -0.5 | -0.328 | -0.683 | -0.449 | -0.611 | -0.587 | -0.87
22 | CTACCAAGGTGACCAAGGTCGTTGATTACTATTC | 1.86 | 1.47 | 1.08 | 1.1 | 1.66 | 2.92 | 1.76 | 2.06
23 | AGTCTAAGTTCATCTAGGTAACGTAAGATATGCT | 2.48 | 3.58 | 4.02 | 4.94 | 2.6 | 2.9 | 0.767 | 5.9
24 | AGAATGAGGTTATTAAGATCAGGAAATTGCGGTC | 0.491 | 1.3 | 0.9 | 1.99 | 1.75 | 2.06 | 0.497 | 1.18
25 | CCAGACAGTTGAAAGGTAACTCAGTCTGGTACGC | 0.351 | 0.456 | 0.357 | 0.511 | 0.993 | 0.38 | -0.129 | -0.355
26 | TCATATAGGTAAAGGTGACAGTCGAACGATATGA | 1.42 | 1.61 | 1.5 | 0.827 | 2.06 | 1.38 | -0.0654 | -0.0372
27 | CAAACCAGGTCAAGGTCAAAGTCGGTTTGTGCCA | 5.11 | 6.13 | 6.35 | 3.39 | 6.52 | 4.77 | 4.35 | 4.97
28 | CCGAGTAGGTTCTGGGGCATTCAGGCAACGGTGA | 0.469 | -0.508 | -0.495 | -0.0942 | -0.58 | 0.118 | 0.0185 | 0.0206
